Assay outcomes as filed in PubChem.
JMJD2E inh: JMJD2E (human) inhibition | 230,000 tested, 1.6% active | Potency, µM (doses to about 57.1 µM), hits mostly inhibitors | JMJD2E catalytic domain, FDH-coupled NADH fluorescence (FDH is formaldehyde dehydrogenase); further: nearly all actives have a fitted effect of over 50% in size
Target sequence (B2RXH2 1-337 limits assumed): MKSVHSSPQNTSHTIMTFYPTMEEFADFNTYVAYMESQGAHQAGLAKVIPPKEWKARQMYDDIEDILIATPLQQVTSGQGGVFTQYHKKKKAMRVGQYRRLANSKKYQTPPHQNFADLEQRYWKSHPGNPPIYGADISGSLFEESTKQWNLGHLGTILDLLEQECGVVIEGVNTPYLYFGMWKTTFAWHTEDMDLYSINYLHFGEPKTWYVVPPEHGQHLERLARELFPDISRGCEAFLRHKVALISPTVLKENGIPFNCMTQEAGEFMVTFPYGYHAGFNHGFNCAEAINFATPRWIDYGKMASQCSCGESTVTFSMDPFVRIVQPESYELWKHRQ
HPGD block: blocks human HPGD enzyme activity; P15428; Potency, µM, actives largely listed as inhibitors; 150,000 tested, 4.3% active; purified HPGD, NADH fluorescence kinetic, PGE2 substrate; AID 894; active means well fitted inhibition curve with a large enough effect, not every such curve was filed as active; inconclusive means small, poorly fitted or top-dose-only effect, or another doubt; inactive means no such curve, though single readings can be large or run the other way
Target sequence (P15428 whole entry, looked up): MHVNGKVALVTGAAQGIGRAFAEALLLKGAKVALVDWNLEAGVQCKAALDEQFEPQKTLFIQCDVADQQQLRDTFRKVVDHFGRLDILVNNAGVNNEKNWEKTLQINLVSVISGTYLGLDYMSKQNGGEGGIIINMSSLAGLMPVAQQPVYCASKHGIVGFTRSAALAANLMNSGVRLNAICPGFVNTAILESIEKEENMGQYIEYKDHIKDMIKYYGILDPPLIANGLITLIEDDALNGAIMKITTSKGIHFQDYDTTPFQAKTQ
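NADH formation kinetics: reaction with 30 uM PGE2 and 1 mM NAD+ (final), 20 nM enzyme, Tris-HCl pH 8 with Tween 20, after 15 min compound preincubation at room temperature. Fluorescence change, last versus first of five reads.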
HTT aggregate: mutant huntingtin aggregation inhibition; AID 1688; 220,000 tested, 1.1% active; PC12 HttQ103-GFP aggregates, Acumen cytometry, 40 h; Potency, µM (series often up to 46.1 µM), usual class: inhibitors; further: nearly all actives have a fitted effect of over 60% in size
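Using laser scanning cytometry, GFP-positive aggregates were counted after lysis of PC12 cells induced with 100 nM tebufenozide to express HTT exon 1 Q103–GFP. Compounds were tested in titration.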
ALDH1A1 block: blocks purified human ALDH1A1 activity; P00352; Purified ALDH1A1, NADH fluorescence, propionaldehyde substrate; Potency, µM (titrated, usually from 75.3 µM), usual class: inhibitors; 220,000 tested, 7.3% active; AID 1030; active means well fitted inhibition curve with a large enough effect, not every such curve was filed as active; inconclusive means small, poorly fitted or top-dose-only effect, or another doubt; inactive means no such curve, though single readings can be large or run the other way
HTT ATP protect: cytoprotection in Huntington HTT-Q103 PC12 cell model. PC12 HTT-Q103 induced, cytoprotection, ATP luminescence, 40 h. Potency, µM (top dose mostly 56.4 µM), usual class: activators. 230,000 tested, 0.14% active. AID 1471; further: nearly all actives have a fitted effect of over 45% in size
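Rat PC12, Q103 Htt exon1-GFP fusion, ecdysone promoter; tebufenozide inducer 100 nM final; compound titration; qHTS, 1500 cells/well; ATPlite luminescent read.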
CBFb RUNX1 block: CBF-beta/RUNX1 interaction disruption | Q01196+Q13951 | AlphaScreen CBFb-His/RUNX1-biotin binding, biochemical | Potency, µM (highest dose often 59.8 µM), hits mostly inhibitors | 230,000 tested, under 10 active | AID 1477
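Compounds were screened at multiple concentrations against a preformed CBF-beta(His)/RUNX1(biotin) complex (30 nM of each) for 15 min at room temperature, followed by 90 min with nickel and streptavidin beads and AlphaScreen reading.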
Numbers stand for hits; n = inactive; u = inconclusive; x = no result shown; ! = not active in a repeat; [ ] = remark or other dose. Sampled rows, rich in hits. Any-hit rate of the full collection: about 9.8%. Unless noted, the call rests on the fitted dose curve; in most records, active means well fitted curve in the direction sought with a large enough effect; inconclusive means small, poorly fitted or top-dose-only effect, or another doubt; inactive means no such curve, though single readings can be large; an effect the other way counts as inactive or inconclusive.

SMILES | JMJD2E inh | HPGD block | HTT aggregate | ALDH1A1 block | HTT ATP protect | CBFb RUNX1 block
Cc1cccc(N2C(=O)NC(=O)/C(=C/c3ccc(N4CCOCC4)cc3)C2=O)c1 | u | x | n | 11.2µM | n | n
O=C(O)CC/C(=C\c1cc([N+](=O)[O-])ccc1Cl)c1nc2ccccc2s1 | n | n | n | u | x | n
CN(C)C(=O)Nc1ccc(Cl)cc1 | x | n | x | n | n | n
CCNC(C)(C)[C@@H](SS)c1ccc(Br)cc1 | x | 3.2µM | x | u | n[10 µM] | x
C=CCCC#N | x | n | x | 3.2µM | n | n
O=S(=O)(O)F | x | n | x | n | n | n
CCN1CCN(S(=O)(=O)c2cnc(Cl)c(Br)c2)CC1 | n | n | n | 1.3µM | n[10 µM] | n
O=[As](O)(O)c1ccc(N=Nc2ccc([As](=O)(O)O)cc2)cc1 | x | n | x | n[13.5 µM] | n[10 µM] | x
CC1CN=C(Nc2ccc(F)c(Cl)c2)S1 (configuration not stated) | n | x | n[9.22 µM] | x | n[10 µM] | n
CO[C@@H](COC(N)=O)C1=C(N2CC2)C(=O)C(C)=C(N2CC2)C1=O | x | x | 5µM | x | n | x
CC(=O)[O-].CC(=O)[O-].O.O.[Cd+2] | x | n | x | 7.5µM | n | u
C[C@@](Br)(C(=O)O)[C@H](Br)C(=O)O | x | n | x | n[13.5 µM] | n[10 µM] | x
O=C(O)c1ccccc1-c1c2cc(Br)c(=O)cc-2oc2[c]([Hg])c(O)c(Br)cc12 | 5µM | 2.2µM | 5µM | 4.5µM | n | n
Nc1nonc1C(=O)N/N=C/c1ccc([N+](=O)[O-])o1 | n | x | n | 12.6µM | x | n
CCOc1ccc(-n2c(O)c(C=Nc3ccc(N(CC)CC)cc3)c(=O)[nH]c2=O)cc1 | n | n | u | u | n | n
CCOP(=O)(OCC)C(c1ccccc1)N(C)C=O (configuration not stated) | n | x | n | 17.8µM | n | n
Cn1ccc(NC(=O)CCl)n1 | u | x | u | 20µM | n | n
Fc1ccc(NC2=NCCS2)cc1Cl | n | 12.6µM | n | n | n | n
CCCCNC(=O)OC(C)CNC(=O)Oc1cccc(C)c1 (configuration not stated) | n | n | n | u | n | n
C[S@@](=O)CCCCN=C=S | x | x | x | x | x | n
NC(=O)c1ncn([C@H]2O[C@@H](CO)[C@@H](O)[C@@H]2O)n1 | n | n | x | n | u | n
CN1Cc2ccccc2[C@@H]2c3cccc4[nH]cc(c34)C[C@H]21 | 10µM | n | x | 15.8µM! | n | u
O=c1[nH]c(=O)n(Cc2ccco2)c(O)c1C=NC1CC1 | n | n | n | 14.1µM | n[0.074 µM] | n
NCCc1ccc(S(=O)(=O)O)cc1[N+](=O)[O-] | x | n | x | n[13.5 µM] | n[10 µM] | x
C=CC(=O)OCC(CC)CCCC (configuration not stated) | x | n | x | n | n | n
SMILES | JMJD2E inh | HPGD block | HTT aggregate | ALDH1A1 block | HTT ATP protect | CBFb RUNX1 block
CC[C@]1(OC(=O)CN)C(=O)OCc2c1cc1n(c2=O)Cc2cc3ccccc3nc2-1 | x | u | x | u | n[10 µM] | x
O=C(O)C[SH+]CC(=O)O.O=C(O)C[SH+]CC(=O)O.[Cu] | x | n | x | x | x | x
C[C@H]1CC[C@@]2(NC1)O[C@@H]1C[C@@H]3[C@@H]4CC=C5C[C@@H](O)CC[C@]5(C)[C@@H]4CC[C@]3(C)[C@H]1[C@@H]2C | x | n | x | n[13.5 µM] | n[10 µM] | x
C=CCN1CC[C@@]23CCCC[C@@H]2[C@@H]1Cc1ccc(O)cc13 | x | x | x | x | n[1.9 µM] | x
CCCCCCn1c(N)c(C(=O)NCCN2CCOCC2)c2nc3ccccc3nc21 | u | u | 32µM | u | n[0.074 µM] | u
CC(C)c1ccc(C(O)(C(=O)O)c2ccc(C(C)C)cc2)cc1 | x | n | x | n[13.5 µM] | n[10 µM] | x
CN1C(=O)C(=Cc2c(OCc3cnc(Cl)s3)ccc3ccccc23)C(=O)N(C)C1=O | n | x | n[9.22 µM] | 2.2µM | n | n
CCN(CC)c1ccc(N=Cc2c(O)n(-c3ccccc3)c(=O)[nH]c2=O)cc1 | 7.9µM | x | n[9.22 µM] | x | n[10 µM] | n
O=C1NC(=O)N(c2ccccc2)C(=O)/C1=C\c1ccccc1[N+](=O)[O-] | n | x | n[9.22 µM] | x | n[10 µM] | n
N#CSCSC#N | x | 6.3µM | x | 0.11µM | n | n
CN1CCN(c2ccc([N+](=O)[O-])c(NCc3ccco3)c2)CC1 | n | n | n | n | x | n
CC(C)c1cccc(O)c(=O)c1 | 7.9µM | u | u | n | n | n
Cc1[nH]n(-c2ccccc2)c(=O)c1C(c1cccc([N+](=O)[O-])c1O)c1c(C)[nH]n(-c2ccccc2)c1=O | n | 28.2µM | u | 15.8µM | n[10 µM] | n
CN(C(=O)Cc1ccc(Cl)c(Cl)c1)[C@H](CN1CCCC1)c1ccccc1 | n | n | x | n | n | n
CCOc1ccc(N2C(=O)NC(=O)/C(=C\c3ccc(N4CCOCC4)cc3C)C2=O)cc1 | n | x | n[9.22 µM] | u | n[10 µM] | n
Cc1cccnc1-n1c(-c2ccco2)nc2ccccc2c1=O | n | x | n | 28µM | n | n
CCCC[N+]1(C)[C@@H]2CC(OC(=O)[C@@H](CO)c3ccccc3)C[C@H]1[C@H]1O[C@H]12 (some centres not stated) | x | x | x | x | n[1.9 µM] | x
c1ccc2c(c1)CCCC2 | x | n | x | n | n | n
Nc1cc(N2CCNCC2)ccc1[N+](=O)[O-] | n | n | n | n | n[10 µM] | n
Cc1ccc(N/N=C/c2c(O)n(-c3ccccc3)c(=O)[nH]c2=O)cc1 | n | x | n | 11µM | n | n
N#CCCCC[N+]12CN3CN(CN(C3)C1)C2 | x | n | x | n[13.5 µM] | n[10 µM] | x
Nc1ncnc2c1ccn2[C@@H]1O[C@H](CO)[C@@H](O)[C@H]1O | x | x | x | x | x | n
O=C1/C(=C\c2ccccc2)C[C@@]2(O)[C@H]3Cc4ccc(O)c5c4[C@@]2(CCN3CC2CC2)[C@H]1O5 | x | x | x | n | x | n
CCCCCn1c(N)c(C(=O)NCCN2CCOCC2)c2nc3ccccc3nc21 | u | u | u | u | n[10 µM] | n
CCN1CC2(OC(=O)c3ccccc3NC(C)=O)CCC(OC)[C@]34C1[C@H](CC23)[C@@]1(O)C[C@H](OC)[C@H]2CC4C1(O)[C@H]2OC (some centres not stated) | x | x | x | x | x | n
Cc1cccc(OCCn2cccc2/C=C2/C(=O)NC(=O)N(Cc3ccco3)C2=O)c1 | n | x | n[9.22 µM] | x | n[10 µM] | x
